Measurements: PubChem BioAssay AID1508601 (ICCB-Longwood Screening Facility, Harvard Medical School, 2020)
Where “and” joins values, the source holds several entries; their conditions need not be identical. Identical values can stand only once. Screen size: about 5,700 compounds; about 85 (1%) were called active. Cut-off read from the data, not from the text of the source: active = p53-positive nuclei above about 36% (passing the limit was not always enough); inactive = the rest. Only a selection was taken, and actives are over-represented in it overall.

Key:
[1] = p53 stabilisation in HPV-positive human cells, imaging, p53-positive nuclei imaging, 24 h, 48 h (AID 1508601); settings: 24/48 h
[2] = biological target: Cellular tumor antigen p53 (Homo sapiens) (UniProt P04637); experiment: as above; settings: 24/48 h, stronger effect = higher value
[3] = measured here: cell number at 24 h, Library stock concentration: 80 uM
[4] = measured here: cell number at 24 h, Library stock concentration: 400 uM
[5] = measured here: cell number at 24 h, Library stock concentration: 2 mM
[6] = measured here: cell number at 24 h, Library stock concentration: 10 mM
[7] = measured here: cell number at 48 h, Library stock concentration: 80 uM
[8] = measured here: cell number at 48 h, Library stock concentration: 400 uM
[9] = measured here: cell number at 48 h, Library stock concentration: 2 mM
[10] = measured here: cell number at 48 h, Library stock concentration: 10 mM
[11] = Library stock concentration: 80 uM
[12] = Library stock concentration: 400 uM
[13] = Library stock concentration: 2 mM
[14] = Library stock concentration: 10 mM
[15] = measured here: p53 positive nuclei at 24 h, Library stock concentration: 80 uM
[16] = measured here: p53 positive nuclei at 24 h, Library stock concentration: 400 uM
[17] = measured here: p53 positive nuclei at 24 h, Library stock concentration: 2 mM
[18] = measured here: p53 positive nuclei at 24 h, Library stock concentration: 10 mM
[19] = measured here: cell number at 24 h, concentration not given here
[20] = measured here: cell number at 48 h, concentration not given here
[21] = measured here: p53 positive nuclei at 24 h, concentration not given here

Chain of Cellular tumor antigen p53 (Homo sapiens) (P04637 whole entry, looked up): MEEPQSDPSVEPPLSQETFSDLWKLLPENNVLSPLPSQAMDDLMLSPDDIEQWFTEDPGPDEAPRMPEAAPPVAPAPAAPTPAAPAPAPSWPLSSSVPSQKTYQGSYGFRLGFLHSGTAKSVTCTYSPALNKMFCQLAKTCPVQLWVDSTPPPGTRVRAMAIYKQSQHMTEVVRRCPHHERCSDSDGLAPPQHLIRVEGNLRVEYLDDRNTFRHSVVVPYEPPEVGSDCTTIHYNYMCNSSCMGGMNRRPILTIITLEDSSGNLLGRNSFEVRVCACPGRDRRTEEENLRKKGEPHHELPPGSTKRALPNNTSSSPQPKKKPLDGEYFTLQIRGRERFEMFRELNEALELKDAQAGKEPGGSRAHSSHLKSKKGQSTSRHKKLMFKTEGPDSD

## c1cc(NCCc2c[nH]c3ccccc23)cc(Nc2ccncc2)c1
[1]; [3]
  nuclei count, normalised: 103%
[1]; [4]
  nuclei count, normalised: 107%
[1]; [5]
  nuclei count, normalised: 107%
[1]; [6]
  nuclei count, normalised: 91.3%
[1]; [7]
  nuclei count, normalised: 101%
[1]; [8]
  nuclei count, normalised: 107%
[1]; [9]
  nuclei count, normalised: 108%
[1]; [10]
  nuclei count, normalised: 77.6%
[2]; [11]
  p53-positive nuclei, normalised: -0.0385% (inactive)
[2]; [12]
  p53-positive nuclei, normalised: -0.0904% (inactive)
[2]; [13]
  p53-positive nuclei, normalised: -0.152% (inactive)
[2]; [14]
  p53-positive nuclei, normalised: -0.0614% (inactive)
[2]; [15]
  p53-positive nuclei, normalised: -0.148%
[2]; [16]
  p53-positive nuclei, normalised: -0.0802%
[2]; [17]
  p53-positive nuclei, normalised: 0.142%
[2]; [18]
  p53-positive nuclei, normalised: -0.0614%

## COc1ccc(CN2CCN(c3nccc(-c4c(C)nn(C)c4C)n3)CC2=O)cc1
[1]; [19]
  nuclei count, normalised: 101%
[1]; [20]
  nuclei count, normalised: 105%
[2]; concentration not given here
  p53-positive nuclei, normalised: -0.125% (inactive)
[2]; [21]
  p53-positive nuclei, normalised: -0.147%

## CN(C)CCC(CSc1ccccc1)Nc1ccc(S(=O)(=O)NC(=O)c2ccc(N3CCN(Cc4ccccc4-c4ccc(Cl)cc4)CC3)cc2)cc1[N+](=O)[O-] (stereo not given)
[1]; measured here: cell number at 24 h, Library stock concentration: 500 nM
  nuclei count, normalised: 120%
[1]; measured here: cell number at 24 h, Library stock concentration: 1.5 uM
  nuclei count, normalised: 122%
[1]; measured here: cell number at 24 h, Library stock concentration: 4.6 uM
  nuclei count, normalised: 117%
[1]; measured here: cell number at 24 h, Library stock concentration: 13.7 uM
  nuclei count, normalised: 121%
[1]; measured here: cell number at 24 h, Library stock concentration: 41 uM
  nuclei count, normalised: 117%
[1]; [3]
  nuclei count, normalised: 111% and 86.3%
[1]; measured here: cell number at 24 h, Library stock concentration: 123 uM
  nuclei count, normalised: 117%
[1]; measured here: cell number at 24 h, Library stock concentration: 370 uM
  nuclei count, normalised: 117%
[1]; [4]
  nuclei count, normalised: 109% and 85.3%
[1]; measured here: cell number at 24 h, Library stock concentration: 1.111 mM
  nuclei count, normalised: 113%
[1]; [5]
  nuclei count, normalised: 113% and 92.5%
[1]; measured here: cell number at 24 h, Library stock concentration: 3.33 mM
  nuclei count, normalised: 105%
[1]; measured here: cell number at 24 h, Library stock concentration: 3.333 mM
  nuclei count, normalised: 127%
[1]; [6]
  nuclei count, normalised: 111% and 80.6% and 116%
[1]; measured here: cell number at 48 h, Library stock concentration: 500 nM
  nuclei count, normalised: 112%
[1]; measured here: cell number at 48 h, Library stock concentration: 1.5 uM
  nuclei count, normalised: 111%
[1]; measured here: cell number at 48 h, Library stock concentration: 4.6 uM
  nuclei count, normalised: 112%
[1]; measured here: cell number at 48 h, Library stock concentration: 13.7 uM
  nuclei count, normalised: 117%
[1]; measured here: cell number at 48 h, Library stock concentration: 41 uM
  nuclei count, normalised: 114%
[1]; [7]
  nuclei count, normalised: 99.7% and 87.7%
[1]; measured here: cell number at 48 h, Library stock concentration: 123 uM
  nuclei count, normalised: 112%
[1]; measured here: cell number at 48 h, Library stock concentration: 370 uM
  nuclei count, normalised: 113%
[1]; [8]
  nuclei count, normalised: 97.6% and 86%
[1]; measured here: cell number at 48 h, Library stock concentration: 1.111 mM
  nuclei count, normalised: 112%
[1]; [9]
  nuclei count, normalised: 98% and 96.4%
[1]; measured here: cell number at 48 h, Library stock concentration: 3.33 mM
  nuclei count, normalised: 102%
[1]; measured here: cell number at 48 h, Library stock concentration: 3.333 mM
  nuclei count, normalised: 126%
[1]; [10]
  nuclei count, normalised: 106% and 92.8% and 127%
[2]; Library stock concentration: 500 nM
  p53-positive nuclei, normalised: -0.0213% (inactive)
[2]; Library stock concentration: 1.5 uM
  p53-positive nuclei, normalised: 0.0237% (inactive)
[2]; Library stock concentration: 4.6 uM
  p53-positive nuclei, normalised: 0.0183% (inactive)
[2]; Library stock concentration: 13.7 uM
  p53-positive nuclei, normalised: -0.104% (inactive)
[2]; Library stock concentration: 41 uM
  p53-positive nuclei, normalised: -0.0533% (inactive)
[2]; [11]
  p53-positive nuclei, normalised: 0.0591% (inactive) and -0.273% (inactive)
[2]; Library stock concentration: 123 uM
  p53-positive nuclei, normalised: -0.176% (inactive)
[2]; Library stock concentration: 370 uM
  p53-positive nuclei, normalised: -0.136% (inactive)
[2]; [12]
  p53-positive nuclei, normalised: 0.0679% (inactive) and 0.126% (inactive)
[2]; Library stock concentration: 1.111 mM
  p53-positive nuclei, normalised: -0.092% (inactive)
[2]; [13]
  p53-positive nuclei, normalised: -0.0104% (inactive) and 0.232% (inactive)
[2]; Library stock concentration: 3.33 mM
  p53-positive nuclei, normalised: -0.445% (inactive)
[2]; Library stock concentration: 3.333 mM
  p53-positive nuclei, normalised: -0.149% (inactive)
[2]; [14]
  p53-positive nuclei, normalised: -0.104% (inactive) and 0.208% (inactive) and -0.0111% (inactive)
[2]; measured here: p53 positive nuclei at 24 h, Library stock concentration: 500 nM
  p53-positive nuclei, normalised: 0.154%
[2]; measured here: p53 positive nuclei at 24 h, Library stock concentration: 1.5 uM
  p53-positive nuclei, normalised: -0.0609%
[2]; measured here: p53 positive nuclei at 24 h, Library stock concentration: 4.6 uM
  p53-positive nuclei, normalised: -0.00335%
[2]; measured here: p53 positive nuclei at 24 h, Library stock concentration: 13.7 uM
  p53-positive nuclei, normalised: -0.0575%
[2]; measured here: p53 positive nuclei at 24 h, Library stock concentration: 41 uM
  p53-positive nuclei, normalised: 0.00542%
[2]; [15]
  p53-positive nuclei, normalised: -0.0528% and -0.0593%
[2]; measured here: p53 positive nuclei at 24 h, Library stock concentration: 123 uM
  p53-positive nuclei, normalised: -0.105%
[2]; measured here: p53 positive nuclei at 24 h, Library stock concentration: 370 uM
  p53-positive nuclei, normalised: -0.113%
[2]; [16]
  p53-positive nuclei, normalised: -0.0967% and 0.0394%
[2]; measured here: p53 positive nuclei at 24 h, Library stock concentration: 1.111 mM
  p53-positive nuclei, normalised: -0.104%
[2]; [17]
  p53-positive nuclei, normalised: -0.0967% and 0.437%
[2]; measured here: p53 positive nuclei at 24 h, Library stock concentration: 3.33 mM
  p53-positive nuclei, normalised: 0.0238%
[2]; measured here: p53 positive nuclei at 24 h, Library stock concentration: 3.333 mM
  p53-positive nuclei, normalised: -0.165%
[2]; [18]
  p53-positive nuclei, normalised: -0.00444% and -0.0479% and 0.0019%

## CCCCC[C@@](C)(O)/C=C/[C@H]1[C@H](O)CC(=O)[C@@H]1C/C=C\CCCC(=O)O
[1]; [19]
  nuclei count, normalised: 101%
[1]; [20]
  nuclei count, normalised: 105%
[2]; concentration not given here
  p53-positive nuclei, normalised: -0.0639% (inactive)
[2]; [21]
  p53-positive nuclei, normalised: 0.0947%
